Test results from PubChem BioAssay (NCATS).
Inconclusive results are not listed. Active and inactive are the calls of the source. The call rests on the fitted dose curve; in most records, active means well fitted cell-killing curve with a large enough effect; inconclusive means small, poorly fitted or top-dose-only effect; inactive means no such curve, though single readings can be large or run the other way.

Experiment: qHTS of pediatric cancer cell lines to identify multiple opportunities for drug repurposing: Primary screen for Rh30 cells (AID 1347107); further: on the % scale 0 is the no-effect control and ±100 the full control effect; nearly all actives have a fitted effect of over 75% in size
Details: Rh30 rhabdomyosarcoma viability, CellTiter-Glo luminescence, 48 h; series mostly up to 46 µM; activity change, negative = cytotoxic: at the top concentration
Procedure, shortened: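 Cells (500-1,000/well) in growth media were settled 5 h at 37 degrees C, then given compounds for 48 h. Viability was read as CellTiter-Glo luminescence. Primary runs used MIPE at 11 points (0.78 nM-46 µM) and NPC at 8 points (0.59 nM-46 µM); follow-ups used 11 points.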

Row | Compound | activity change, negative = cytotoxic
1 | CC[N+](C)(C)c1cccc(O)c1 | 8.71% (inactive)
2 | CC1=NS(=O)(=O)c2cc(Cl)ccc2N1 | 17.1% (inactive)
3 | C[N+](C)(C)CCOC(N)=O | 20.7% (inactive)
4 | c1ccc2c(c1)CCCC2C1=NCCN1 (centres undefined) | 26.1% (inactive)
5 | CN(C)C(=O)Oc1cccc([N+](C)(C)C)c1 | 29.5% (inactive)
6 | CCN(CC)CC(=O)Nc1c(C)cccc1C | 14.3% (inactive)
7 | COc1ccc(CN(CCN(C)C)c2ccccn2)cc1 | 20.8% (inactive)
8 | CCO/C([O-])=N/c1c[n+](N2CCOCC2)no1 | 12.9% (inactive)
9 | Brc1c(NC2=NCCN2)ccc2nccnc12 | 2.72% (inactive)
10 | NC/C=C/C(=O)O | 22.4% (inactive)

Experiment: qHTS of pediatric cancer cell lines to identify multiple opportunities for drug repurposing: Primary screen for Rh41 cells (AID 1347108);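 further: luminescence drop marks cytotoxic hits; nearly all actives have a fitted effect of over 70% in size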
Details: Rh41 rhabdomyosarcoma viability, CellTiter-Glo luminescence, 48 h; series mostly up to 46 µM; activity change, negative = cytotoxic: at the top concentration
Procedure, shortened: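 CRCs from 8- or 11-point titrations (lowest final 0.59 nM NPC, 0.78 nM MIPE). Cell viability: CellTiter-Glo after 48 h incubation, 15 min room-temperature development, luminescence imaging.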

Row | Compound | activity change, negative = cytotoxic
11 | C[N+](C)(C)CCOC(=O)CCC(=O)OCC[N+](C)(C)C | 18.5% (inactive)
12 | C[C@]12C=CC(=O)C=C1CC[C@H]1[C@@H]3C[C@@H](O)[C@](O)(C(=O)CO)[C@@]3(C)C[C@H](O)[C@@]12F | 23.8% (inactive)
13 | CC(=O)OCC1=C(C(=O)O)N2C(=O)[C@@H](NC(=O)Cc3cccs3)[C@H]2SC1 | 30.6% (inactive)
14 | CC(C)NNC(=O)c1ccncc1 | 20% (inactive)
15 | CCN(CC)CCNC(=O)c1cc(S(C)(=O)=O)ccc1OC | 27.6% (inactive)
16 | O=C(O)CN(CCOCCOCCN(CC(=O)O)CC(=O)O)CC(=O)O | 18.7% [at 0.597 µM] (inactive)
17 | Cc1cccc(C)c1NC(=O)C(C)N (centres undefined) | 14% (inactive)
18 | CSc1ccc(C(=O)c2[nH]c(=O)[nH]c2C)cc1 | 15.8% (inactive)
19 | C[N+](C)(C)CCCCCCCCCC[N+](C)(C)C | 19.8% (inactive)
20 | Cc1nnc(SCC2=C(C(=O)O)N3C(=O)[C@@H](NC(=O)Cn4cnnn4)[C@H]3SC2)s1 | 28.1% (inactive)
21 | NC(=O)N1c2ccccc2C=Cc2ccccc21 | 36.6% (inactive)
22 | CC(C(=O)O)c1ccc(CC2CCCC2=O)cc1 (centres undefined) | 21% (inactive)
23 | CCn1ccnc1CC1COc2ccccc2O1 (centres undefined) | 16.9% (inactive)
24 | COc1ccc([C@@H]2Sc3ccccc3N(CCN(C)C)C(=O)[C@@H]2OC(C)=O)cc1 | 18% (inactive)
25 | c1cnc(N2CCN(Cc3ccc4c(c3)OCO4)CC2)nc1 | 31.6% (inactive)
26 | CN1CCN(CC(=O)N2c3ccccc3C(=O)Nc3cccnc32)CC1 | 19.3% [at 4.84 µM] (inactive)
27 | CN(C)CCOC(=O)COc1ccc(Cl)cc1 | 26.4% (inactive)

Row | Compound | activity change, negative = cytotoxic
28 | Cc1ccc(=O)n(-c2ccccc2)c1 | 35.9% (inactive)
29 | CCCN(CCC)C(=O)C(CCC(=O)O)NC(=O)c1ccccc1 (centres undefined) | 14.8% (inactive)
30 | CCCOc1ccccc1-c1nc2n[nH]nc2c(=O)[nH]1 | 15.3% (inactive)
31 | O=C1CC2(CCCC2)CC(=O)N1CCCCN1CCN(c2ncccn2)CC1 | 16.9% (inactive)
32 | NC(Cc1ccc(Cl)cc1)C(=O)O (centres undefined) | 28% [at 0.597 µM] (inactive)
33 | CC[N+](C)(C)c1cccc(O)c1 | 17.3% (inactive)
34 | CCc1c(C)[nH]c2c1C(=O)C(CN1CCOCC1)CC2 (centres undefined) | 16.3% (inactive)
35 | CC1=NS(=O)(=O)c2cc(Cl)ccc2N1 | 22.5% (inactive)
36 | C[N+](C)(C)CCOC(N)=O | 24.4% (inactive)
37 | c1ccc2c(c1)CCCC2C1=NCCN1 (centres undefined) | 25.6% (inactive)
38 | CN(C)C(=O)Oc1cccc([N+](C)(C)C)c1 | 32.2% (inactive)
39 | CCN(CC)CC(=O)Nc1c(C)cccc1C | 13.7% (inactive)
40 | COc1ccc(CN(CCN(C)C)c2ccccn2)cc1 | -3.58% (inactive)
41 | CCO/C([O-])=N/c1c[n+](N2CCOCC2)no1 | 15.4% (inactive)
42 | CN1C(=O)CC[C@H]1c1cccnc1 | 24.8% (inactive)
43 | Brc1c(NC2=NCCN2)ccc2nccnc12 | 10.8% (inactive)
44 | NC/C=C/C(=O)O | 16.7% (inactive)
